Compound activity deposited in PubChem BioAssay by National Center for Advancing Translational Sciences (NCATS).
Rows were chosen to be rich in hits. Some 1.7% of all compounds tested hit in one or more screens of this group.
GLP-1R inv ag: GLP-1 receptor (human) inverse agonism; AID 624417; 410,000 tested, 1.6% active; HEK293 GLP-1R CRE-luciferase, luminescence, 24 h; GLP-1R form is constitutively active; Potency, µM (titrated, usually from 38.3 µM), usual class: inhibitors; P43220; further: nearly all actives have a fitted effect of over 55% in size
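GLP-1R inverse agonism mode: basal reporter luminescence in engineered HEK293 cells measured after one day of compound exposure at 37 deg C, with a 12 min room-temperature detection step.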
HEK293 tox: cytotoxic in the GLP-1 receptor inverse agonist counter-screen | 410,000 tested, 0.13% active | HEK293 cAMP-luciferase reporter cells, luminescence, 24 h | Potency, µM (highest dose often 38.3 µM), actives largely listed as inhibitors;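 further: loss of luciferase light is scored as toxicity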
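1536-well qHTS counterscreen of the MLSMR; 200 cells/uL, 12 h pre-incubation, 23 nL cpd, 24 h at 37 deg C 5% CO2, luciferase detection reagent, 12 min RT, luminescence. Inhibition = undesired.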
GLP-1R agonist: activates the human GLP-1 receptor | P43220 | HEK293 GLP-1R CRE-luciferase, luminescence, 4-6 h; cells express a hypersensitive GLP-1R form | Potency, µM (series often up to 45.6 µM), usual class: activators | 380,000 tested, 0.007% active | AID 624172
PTHR1 agonist: activates the human parathyroid hormone receptor PTHR1 | HEK293 GP2 PTHR1 cells, GloSensor cAMP luminescence, 1 h | Q03431 | 410,000 tested, 0.075% active | Potency, µM (titrated, usually from 115 µM), actives largely listed as activators; further: nearly all actives have a fitted effect of over 55% in size
Target sequence (Q03431 whole entry, looked up): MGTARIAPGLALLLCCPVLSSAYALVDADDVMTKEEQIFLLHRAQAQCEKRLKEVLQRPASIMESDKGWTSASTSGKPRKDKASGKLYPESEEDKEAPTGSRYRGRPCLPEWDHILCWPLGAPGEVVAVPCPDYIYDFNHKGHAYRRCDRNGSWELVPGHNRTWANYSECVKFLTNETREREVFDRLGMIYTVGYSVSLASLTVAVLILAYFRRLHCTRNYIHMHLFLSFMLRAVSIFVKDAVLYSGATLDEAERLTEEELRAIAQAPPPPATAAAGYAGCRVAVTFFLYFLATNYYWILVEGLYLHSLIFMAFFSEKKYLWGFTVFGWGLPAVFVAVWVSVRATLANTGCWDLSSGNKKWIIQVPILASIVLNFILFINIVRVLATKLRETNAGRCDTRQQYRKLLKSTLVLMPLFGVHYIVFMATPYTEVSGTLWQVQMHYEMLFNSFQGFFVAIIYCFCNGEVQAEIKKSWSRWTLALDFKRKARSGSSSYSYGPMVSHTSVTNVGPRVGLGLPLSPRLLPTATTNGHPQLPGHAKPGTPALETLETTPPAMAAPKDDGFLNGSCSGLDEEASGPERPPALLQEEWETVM
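HEK-293-derived GP2 cells expressing PTHR1 and a GloSensor cAMP reporter, 3,000/well, plated overnight, given luciferin plus IBMX (each 0.5 mM as added) for 1 h at 37 °C, then compound for 1 h at 37 °C. Luminescence was read after 15 min at room temperature.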
A number is an active result; - = inactive; ? = inconclusive; . = not tested or not shown; ! = a repeat was not active. The call rests on the fitted dose curve; in most records, active means well fitted curve in the direction sought with a large enough effect; inconclusive means small, poorly fitted or top-dose-only effect, or another doubt; inactive means no such curve, though single readings can be large; an effect the other way counts as inactive or inconclusive.

SMILES	GLP-1R inv ag	HEK293 tox	GLP-1R agonist	PTHR1 agonist
COc1cccc(/C=N/NC(=O)C(C)n2nc(C)c([N+](=O)[O-])c2C)c1O (stereo unspecified)	1.78µM	?	-	-
CCc1nc(N2CCN(C(=S)NCCCOC)CC2)c2c3c(sc2n1)CCCC3	11µM	?	-	-
Cc1ccc(NNC(=O)c2cc(C(C)(C)C)nn2Cc2ccccc2)cc1	3.2µM	-	-	-
COc1cc(NC(=O)CCS(=O)(=O)c2ccc3c(c2)n(C)c(=O)c(=O)n3C)cc(OC)c1	-	-	-	22µM!
CCCCCCCn1ccc(O)c(CC(=O)OC)c1=O	-	-	-	50.1µM
C[C@H](NC(=O)c1nc[nH]c1C(=O)NC(c1ccccc1)c1ccccc1)C(=O)OC(C)(C)C	5.6µM	-	-	-
Cc1ccccc1CNC(=O)Cn1cc2c(n1)-c1c(oc(C(=O)N3CCCC3)c1C)CC2	-	-	.	-
CCOC(=O)c1c(-c2ccccc2)csc1NC(=O)CSc1ccccc1	?	-	-	-
Cc1scc(C(=O)N/N=C/c2ccc(OCC(C)C)cc2)c1C	8.9µM	-	-	-
Cc1ccc(NC(=O)CSc2nnc(Cc3csc(C)n3)o2)cc1	-	-	-	-
Cc1ccc(S(=O)(=O)c2cn(Cc3ccccc3)c3cc(N4CCOCC4)c(F)cc3c2=O)cc1	-	-	.	-
Cc1ccc(NC(=O)CNC(c2ccccc2)c2ccccc2)c(F)c1	11µM	-	-	-
O=C(Cn1c(=O)n2nc(-c3ccccc3)nc2c2ccccc21)Nc1ccccc1C(F)(F)F	-	-	.	-
Cc1nn(Cc2cccc(C(=O)NC3CCCCC3)c2)c(C)c1Cl	10µM	-	-	-
Cc1ccnc(NC(=O)c2oc3ccccc3c2C)c1	11µM	-	-	-
COc1ccccc1CNC(=O)c1ccc(N2CCCC2)c(NC(=O)NCc2ccccc2)c1	-	-	.	-
CN1CCC(N(C)S(=O)(=O)c2ccc(NC(=O)COc3cccc(C(F)(F)F)c3)cc2)CC1	11.2µM	-	-	-
CC(C)CC(=O)Nc1ccc(S(=O)(=O)Nc2cc3c(cc2N2CCOCC2)n(C)c(=O)c(=O)n3C)cc1	-	-	.	-
CCCN(Cc1ccccc1)C(=S)Nc1ccc(F)cc1	?	-	-	-
COc1cc(NC(=O)c2cnc3c(-c4ccc(F)cc4)c(C)nn3c2C)cc(OC)c1	?	-	.	-
O=C(COCc1cc(-c2cccs2)on1)NCc1ccc(F)cc1	-	-	.	-
Clc1ccccc1NN=Cc1ccccn1	3.98µM	-	-	-
CC1=NN(C(=O)c2ccccc2Br)C(O)(c2ccc(Cl)cc2)C1 (stereo unspecified)	3.16µM	-	-	-
Clc1ccc(CCNC(c2cccc(Cl)c2)c2nnc(-c3ccccc3)o2)cc1 (stereo unspecified)	?	-	.	-
CC(Sc1ccc(Cl)cc1)C(=O)Nc1ccc2c(c1)OCO2 (stereo unspecified)	?	-	-	-
SMILES	GLP-1R inv ag	HEK293 tox	GLP-1R agonist	PTHR1 agonist
Cc1ccc2cc3cc(C(=O)N4CC(C)CC(C)C4)oc3nc2c1 (stereo unspecified)	7.9µM	-	-	-
C=CCn1c(=O)n(C2OC(CO)C(O)C2O)c2nc(N)[nH]c(=O)c21 (stereo unspecified)	.	.	-	.
Cc1cccc(/C=C/c2onc(C)c2[N+](=O)[O-])n1	2.8µM	?	-	-
NC(=O)[C@@H]1CC2(CC(c3cccc(NC(=O)COc4ccc(Cl)cc4)c3)=NO2)CN1C(=O)COc1ccc(Cl)cc1 (stereo partly specified)	11µM	-	-	-
CCOC(=O)c1c(C)[nH]c(C(=O)OCC(=O)Nc2sccc2C(N)=O)c1C	11.2µM	?	-	-
CCC(=O)N1CCN(c2nc(CC)nc3sc4c(c23)CCCC4)CC1	?	-	-	-
CC(C)c1ccc(NC(=S)NN(c2ccccc2)c2ccccc2)cc1	5.6µM	?	-	-
Cc1c(C2=CCN(S(=O)(=O)c3ccc(Br)cc3)CC2)c2ccccc2n1CC(=O)N1CCCC1	-	-	.	-
COc1cc(C(=O)Nc2ccccc2OCc2cc(=O)n3c(C)csc3n2)cc(OC)c1OC	-	-	-	-
Cc1ccc(-n2ncc(C(=O)Nc3ccc(Cl)cc3)c2C2CCNCC2)cc1C	-	?	-	-
Cc1cccnc1NC(=S)NC(=O)c1oc2ccccc2c1C	4.5µM	?	-	-
CC(C)Cc1nc(SCC(=O)N2CCCCC2)c2c(=O)n(C)c(=O)n(C)c2n1	10µM	-	-	-
O=C(CN1CCN(S(=O)(=O)c2ccc(Br)cc2)CC1)Nc1ccc2c(c1)OCCO2	?	-	-	-
NC(CSC1(c2ccc(Cl)cc2)c2ccccc2-c2ccccc21)C(=O)O (stereo unspecified)	7.9µM	-	-	-
CCn1c(SCC(=O)Nc2nc(-c3ccccc3)cs2)nnc1-c1ccccc1	10µM	-	-	-
C[n+]1ccc(/C=N/Nc2nc(Cl)c(C#N)c(Cl)c2Cl)cc1	-	10µM	-	-
Cc1nc(N/N=C/c2ccccn2)sc1C	2.24µM	3.55µM	-	-
CC1(C)Cc2cccc(OCC(=O)N3CCN(c4cccc(C(F)(F)F)c4)CC3)c2O1	10µM	-	-	-
CCOC(=O)/C(=N\Nc1ccccc1Cl)N1CC(C)OC(C)C1 (stereo unspecified)	5µM	-	-	-
COC(=O)c1[nH]c2ccc(C)cc2c1NC(=O)CN1CCN(Cc2ccccc2)CC1	?	?	-	-
Cc1cccc(C(=O)NCc2nnc(SCC(=O)Nc3ccccc3F)n2-c2ccccc2)c1	-	-	.	-
COc1ccccc1NC(=O)CCCCCN1C(=O)c2cccc([N+](=O)[O-])c2C1=O	-	-	-	-
O=C(CCCSc1nc2ccccc2[nH]1)NC(c1ccccc1)c1ccccc1	8.9µM	-	-	-
Cc1ccc(CC(=O)N2CCN(c3cccc(C(F)(F)F)c3)CC2)cc1	8.9µM	-	-	-
CCn1c(=O)c2cc(C(=O)N(CCCOC(C)C)Cc3ccco3)sc2c2ccccc21	?	-	-	-
SMILES	GLP-1R inv ag	HEK293 tox	GLP-1R agonist	PTHR1 agonist
CCc1cnc2c(c1SCC(=O)NCc1ccc(C)cc1)c(=O)n(C)c(=O)n2C	-	-	.	-
CC(C)(CO)NCC(O)COc1ccc2c(c1)CCC2 (stereo unspecified)	?	-	-	-
Cc1cc(Br)cc(/C=N/NC(=O)c2ccc3c(c2)OCO3)c1O	?	-	-	-
CCCCNC(=O)c1c(CSc2ccccc2)noc1C(=O)NCc1ccccc1	10µM	-	-	-
COc1ccc(S(=O)(=O)N2CCN(Cc3nc4ccc(C)cc4o3)CC2)cc1	-	-	.	-
COCCNC(=O)CN1C(=O)COc2ccc(S(=O)(=O)N3CCCC3)cc21	-	-	-	-
Cc1cc(C)cc(NC(=S)N(Cc2ccc(Cl)cc2)Cc2ccc(C(=O)O)cc2)c1	?	-	-	-
